# Laboratory results as given in PubChem BioAssay (NCI).
# This is part of a sample that, as a whole, favours compounds with a hit. Of some 83,000 tested, about 20% had one in any assay.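 Cells were grown in 96-well plates and exposed to the test compound at a single concentration for 48 hours; results are reported as percent growth, with values below 10 considered active.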 Unmarked numbers belong to inactive results. Activity calls are given as the source filed them.
# Key:
# Assay in all cases: NCI-60 one-dose screen, 48 h (100 = growth as untreated, 0 = no growth, -100 = all killed)
# Conditions in all cases: 10 µM unless noted
# SR leukemia = tested on: SR leukemia
# RPMI-8226 leukemia = tested on: RPMI-8226 leukemia
# OVCAR-8 ovarian = tested on: OVCAR-8 ovarian
# OVCAR-5 ovarian = tested on: OVCAR-5 ovarian
# OVCAR-4 ovarian = tested on: OVCAR-4 ovarian
# SK-OV-3 ovarian = tested on: SK-OV-3 ovarian
# IGROV1 ovarian = tested on: IGROV1 ovarian
# OVCAR-3 ovarian = tested on: OVCAR-3 ovarian
# HS 578T breast = tested on: HS 578T breast
# NCI/ADR-RES ovarian = tested on: NCI/ADR-RES ovarian
# BT-549 breast = tested on: BT-549 breast
# MDA-MB-435 melanoma = tested on: MDA-MB-435 melanoma
# SW-620 colon = tested on: SW-620 colon
# MCF7 breast = tested on: MCF7 breast
# HCT-116 colon = tested on: HCT-116 colon
# HCC-2998 colon = tested on: HCC-2998 colon
# KM12 colon = tested on: KM12 colon
# T-47D breast = tested on: T-47D breast
Compound,growth (SR leukemia),growth (RPMI-8226 leukemia),growth (OVCAR-8 ovarian),growth (OVCAR-5 ovarian),growth (OVCAR-4 ovarian),growth (SK-OV-3 ovarian),growth (IGROV1 ovarian),growth (OVCAR-3 ovarian),growth (HS 578T breast),growth (NCI/ADR-RES ovarian),growth (BT-549 breast),growth (MDA-MB-435 melanoma),growth (SW-620 colon),growth (MCF7 breast),growth (HCT-116 colon),growth (HCC-2998 colon),growth (KM12 colon),growth (T-47D breast)
CC1O[C@@H](OC2[C@H](OC(=O)/C=C/c3ccc(O)c(O)c3)C(COC3O[C@H](C)C(O)C(O)[C@@H]3O)O[C@@H](OCCc3ccc(O)c(O)c3)[C@H]2O)[C@@H](O)C(O)[C@H]1O (stereo not given in full),105%,104%,106%,105%,104%,90.3%,102%,108%,108%,116%,98.8%,103%,108%,98.2%,103%,99.4%,99.3%,
COC(=O)[C@]12CC[C@@H](C)[C@H](C)[C@@H]1C1=CC[C@@H]3[C@@]4(C)C(C=O)=C[C@@](C)(CO)[C@@H]4[C@H](O)C[C@@]3(C)[C@]1(C)CC2,-20.4% (active),-10.1% (active),-2.42% (active),-19.7% (active),-5.06% (active),3.19% (active),3.94% (active),-91.9% (active),,-10.2% (active),-15.6% (active),-16% (active),-1.77% (active),3.73% (active),-81.4% (active),-79.2% (active),1.71% (active),-19.8% (active)
N#Cc1nc2c(S(=O)(=O)c3ccc(Cl)cc3)c(N)n(Nc3cccc(Cl)c3)c2nc1C#N,-6.78% (active),3.39% (active),24%,68.4%,42.6%,50.2%,,59.4%,31.2%,79.6%,47.8%,53%,35.9%,58.5%,32.9%,82.3%,64.3%,53.5%
O=C(COc1ccc(/C=C2\Oc3ccccc3C2=O)cc1)Nc1nc2ccccc2s1,-71.9% (active),-56.8% (active),18.8%,67.8%,89.9%,116%,,66.5%,88.5%,75.5%,46.2%,65%,96.3%,120%,87.3%,107%,-28.7% (active),91.4%
O=C(COc1ccc(/C=C2\Oc3ccccc3C2=O)cc1)Nc1nc2c(s1)CCCC2,-90.7% (active),-86.3% (active),6.97% (active),61.7%,75.6%,27.3%,,29.3%,69.2%,78.8%,-13.9% (active),24.4%,65.5%,82.5%,75.5%,99.6%,-75% (active),87%
Cc1cc[c-]cc1.Fc1c[c-]c(-c2ccccn2)c(F)c1.[Pt+2].c1ccc(P(C[PH+](c2ccccc2)c2ccccc2)c2ccccc2)cc1,16.8%,-4.4% (active),11%,23.6%,-2.01% (active),-3.95% (active),23.5%,12.9%,39.6%,87.3%,20.6%,8.28% (active),14.6%,6.01% (active),9.8% (active),33.1%,18%,
O=C(CC(SCc1ccccc1)c1ccccc1)c1ccccc1 (stereo not given),41%,38.5%,103%,98.4%,90%,99.7%,91.4%,86.5%,,93.5%,94%,84.6%,83.5%,14.6%,37.2%,99.9%,84.8%,74.7%
COc1ccc(-c2nc3c(c(=O)n2C(C)=O)C(c2ccc(Cl)cc2)c2sc4c(Cl)cccc4c2O3)cc1 (stereo not given),-11.7% (active),2.22% (active),-23% (active),-13.8% (active),24.4%,-22.6% (active),12.5%,-71.4% (active),-15.6% (active),,,0.072% (active),-17.5% (active),4.61% (active),-58.6% (active),-34.5% (active),-8.16% (active),11.9%
Cc1ccc2nc(NC(=O)CSc3nc(-c4ccccc4)c(C#N)c(=O)n3Cc3ccccc3)sc2c1,44.5%,67.8%,93%,108%,92.8%,82.1%,78%,58.5%,,92.2%,,45.7%,87.4%,86.2%,95.9%,118%,90.6%,-80.8% (active)
COC(=O)CCC1=C(C)C2=NC1=CC1=NC(=CC3=NC(=Cc4[nH]c(/c(=C(/C)O)c4C)=C2)C(C(C)=O)=C3C)C(C)=C1CCC(=O)OC,111%,85.7%,100%,111%,107%,95.1%,108%,107%,89.1%,,100%,108%,103%,98.2%,102%,104%,104%,82.9%
CC(C)CCC[C@@H](C)[C@H]1CC[C@H]2[C@@H](Nc3ccc(O)cc3)CCC[C@]12C,71.8%,96.6%,97.6%,114%,-73.1% (active),75.3%,38.8%,84.8%,104%,71.4%,113%,100%,114%,56.1%,84.8%,122%,87.9%,
COc1ccc(-c2ccc3c(c2)sc2nc(-c4ccc(F)cc4)cn23)cc1,93.4%,76.7%,68.5%,70.7%,73.6%,84.2%,100%,88%,,85.5%,105%,74.3%,98.8%,33.3%,42.3%,29.3%,64.8%,55.1%
C=C1C(=O)O[C@H]2[C@H]1CC/C(CNC(=O)/C=C/c1ccc(Cl)cc1Cl)=C\CC[C@@]1(C)O[C@@H]21,-28.8% (active),-33.1% (active),-28.7% (active),-31.9% (active),-52.7% (active),20.3%,-32.7% (active),-100% (active),-4.31% (active),,-53.1% (active),4.95% (active),-51.6% (active),-59.9% (active),-73.9% (active),-93.3% (active),20%,-61.2% (active)
CC1CC(C(C)(C)C)C(=O)C(C(C)(C)C)C1 (stereo not given),101%,111%,107%,99.6%,119%,105%,126%,118%,106%,,110%,103%,101%,108%,,111%,108%,111%
c1cc2ccc3cc2cc1CNCCOCCNCc1ccc2ccc(cc2c1)CNCCOCCNC3,10.1%,0.51% (active),-3.14% (active),-16.8% (active),-40.4% (active),,-4.09% (active),-40% (active),,105%,99.6%,-90.2% (active),2.45% (active),-17.1% (active),-4.41% (active),-57.4% (active),-39% (active),-23.8% (active)
CC1SC(c2ccc(OCc3ccccc3)cc2)N(NC(=O)C(O)(c2ccccc2)c2ccccc2)C1=O (stereo not given),35.9%,-7.26% (active),77.8%,80.5%,54.7%,73.3%,,31%,74.6%,63.5%,92.9%,,69.7%,35.7%,,79.9%,34.2%,25.8%
O=C1CC(N2C(=O)/C(=C/C(Cl)=C\c3ccc([N+](=O)[O-])cc3)SC2=S)C(=O)N1c1ccc(O)cc1 (stereo not given),-13.4% (active),-15.1% (active),,-56.5% (active),14.1%,33.5%,-45.8% (active),-16.4% (active),15.5%,3.58% (active),-17.3% (active),-12% (active),0.226% (active),-11.6% (active),-31.2% (active),-81.6% (active),-72.4% (active),17.2%
CC1(C)OC2C(CO[Si](C)(C)C(C)(C)C)OC(n3c(I)c(C#C[Si](C)(C)C)c(=O)[nH]c3=O)C2O1 (stereo not given),63.6%,-12.2% (active),88.6%,92.6%,,111%,96.7%,-41.1% (active),3.19% (active),82.7%,118%,83%,-43% (active),106%,71%,-51% (active),107%,96.2%
